Experiment [1] addresses Thyrotropin receptor (Homo sapiens) (UniProt P16473). Briefly: qHTS assay to identify small molecule antagonists of the thyroid stimulating hormone receptor (TSHR) signaling pathway (AID 1259385; calls by dose curve; further: nearly all actives have a fitted effect of over 20% in size). The essentials: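 Antagonist mode: compound-treated TSHR-expressing HEK293 cells were stimulated with 1.5 ng/mL TSH (final) in presence of Ro20-1724 for 30 min at RT. HTRF cAMP detection after 1 h; each compound tested at 15 concentrations, triplicate.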

Experiment [2] can be described thus: qHTS assay to identify small molecule agonists of the estrogen receptor alpha (ER-alpha) signaling pathway in the presence of an antagonist - cell viability counter screen (AID 1259386).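 Further: series mostly up to about 92 µM; cells exposed to compounds for 22 h at 37 °C before the viability read; nearly all actives have a fitted effect of over 30% in size.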 An outline of the steps: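 Cytotoxicity was measured in parallel with the ERE-luciferase agonist screen, in the same wells. The cells were VM7Luc4E2, which endogenously express ER-alpha, and treatment was with compounds plus 10.0nM ICI-182,780 for 22hr.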
A general note: qHTS replaces the single test concentration by a dilution series.

Experiment [3] addresses Progesterone receptor (Homo sapiens) (UniProt P06401). Nature of the experiment: qHTS assay to identify small molecule agonists of the progesterone receptor (PR) signaling pathway (AID 1346784; calls by dose curve; further: nearly all actives have a fitted effect of over 30% in size). An outline of the steps: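 PR-UAS-bla HEK 293T cells carrying a UAS-driven beta-lactamase reporter were seeded in medium with 2% charcoal-stripped FBS, preincubated 6 hr at 37C, then exposed to compounds in DMSO for 16 hr; agonism was read by LiveBLAzer B/G FRET fluorescence.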

For experiment [4] the target is unchanged. Nature of the experiment: qHTS assay to identify small molecule antagonists of the progesterone receptor (PR) signaling pathway (AID 1346795; active means well fitted inhibition curve with a large enough effect in the signal ratio in the repeat runs, not every such curve was filed as active; the % refers to the signal ratio). An outline of the steps:
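PR-UAS-bla HEK293T cells carrying a UAS-driven beta-lactamase reporter were plated in medium with 2% charcoal-stripped FBS and rested 6 hr at 37C. Compounds were added with 1 nM R5020 (final) for 16 hr, then FRET substrate loaded 2 hr at room temperature.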

A short description of experiment [5]: qHTS assay to identify small molecule antagonists of the progesterone receptor (PR) signaling pathway - cell viability counter screen (AID 1346798). Further: series mostly up to about 92 µM; nearly all actives have a fitted effect of over 50% in size. An outline of the steps:
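PR-UAS-bla HEK293T cells in medium with 2% charcoal-stripped FBS were treated with compounds plus R5020 for 16 hr at 37C. Cell viability was then read by CellTiter-Glo luminescence after 30 min at room temperature in the same wells.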

Experiment [6] can be described thus: qHTS assay to identify small molecule antagonists of the TGF-beta/Smad signaling pathway - cell viability counter screen (AID 1346824). Further: nearly all actives have a fitted effect of over 50% in size. An outline of the steps:
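Cytotoxicity counter-screen run in the same wells as the beta-lactamase Smad reporter read: CellTiter-Glo luminescence after 30 min at room temperature. HEK 293T SBE-bla cells had 5 hr compound exposure at 37 C with TGF-beta1 (0.25 ng/mL stock).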

Experiment [7] can be described thus: qHTS assay to identify small molecule agonists of the TGF-beta/Smad signaling pathway - cell viability counter screen (AID 1346829). Further: top concentration of the series differs between compounds; nearly all actives have a fitted effect of over 45% in size. The essentials: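 Here the cytotoxicity of library compounds is measured in SBE-bla HEK 293T cells treated for 5 hr, using CellTiter-Glo added to wells already read for the beta-lactamase reporter.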
A short description of experiment [8]: qHTS assay to identify small molecule agonists of the TGF-beta/Smad signaling pathway (AID 1346859; active means well fitted activation curve with a large enough effect in the signal ratio in the repeat runs, not every such curve was filed as active; the % refers to the signal ratio; further: series mostly up to about 77 µM). An outline of the steps: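 HEK 293T cells stably carrying a beta-lactamase reporter driven by the Smad binding element were seeded overnight, exposed to DMSO-dissolved compounds for 5 hr at 37 C, 5% CO2, then loaded with FRET substrate for 2 hr at room temperature.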

The target in experiment [9] is Thyrotropin-releasing hormone receptor (Homo sapiens) (UniProt P34981). Briefly: qHTS assay to identify small molecule antagonists of the thyrotropin-releasing hormone receptor (TRHR) signaling pathway (AID 1346877; active means well fitted inhibition curve with a large enough effect in the repeat runs, not every such curve was filed as active; further: series mostly up to about 51 µM). The essentials: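 Antagonism is measured as suppression of the calcium response to 1 nM TRH in TRHR-HEK293 cells that have been dye-loaded for 2 h at 37 °C after overnight plating. Each compound is tested at 15 concentrations in triplicate.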

For experiment [10] the target is unchanged. Nature of the experiment: qHTS assay to identify small molecule agonists of the thyrotropin-releasing hormone receptor (TRHR) signaling pathway (AID 1346891; calls by dose curve; further: series mostly up to about 58 µM). The essentials: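 TRHR-expressing HEK293 cells were plated 18 h at 37 °C/5% CO2, loaded with calcium dye 2 h at 37 °C, then given compound in DMSO; fluorescence was read kinetically for 3 min at 1 s intervals.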

Experiment [11] is described as follows: Human pregnane X receptor (PXR) small molecule agonists, qHTS cell viability counter screen (AID 1346977). Further: nearly all actives have a fitted effect of over 50% in size. The essentials:
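PXR-Luc HepG2 cells in medium with 5% charcoal-stripped FBS were pre-incubated 5hr, then exposed to compounds for 24hr at 37C. Viability was read in the same wells by CellTiter-Fluor fluorescence, reagent added after 23hr with a 1hr incubation.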

The nature of experiment [12]: Caspase-3/7 induction in HepG2 cells by small molecules, qHTS assay (AID 1346978). Further: nearly all actives have a fitted effect of over 15% in size. An outline of the steps: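 Caspase-3/7 induction was measured by Caspase-Glo 3/7 luminescence (30 min, room temperature) after a 17 hr compound exposure of wild-type HepG2 cells seeded at 2,000 per well and pre-incubated 5 hr.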
The nature of experiment [13]: Caspase-3/7 induction in CHO-K1 cells by small molecules, qHTS cell viability counter screen (AID 1346979). Further: nearly all actives have a fitted effect of over 35% in size. The essentials:
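Wild-type CHO-K1 cells were seeded at 1,500 per well, rested 5hr at 37 C, then exposed to compounds in DMSO. After 16hr, CellTiter-Fluor reagent was added and fluorescence read 1hr later as the viability measure.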

Experiment [14] in a line: Caspase-3/7 induction in CHO-K1 cells by small molecules, qHTS assay (AID 1346980). Further: nearly all actives have a fitted effect of over 15% in size. An outline of the steps: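 Luminescent Caspase-Glo 3/7 read (30min, room temperature) quantified apoptosis induction. Cells were wild-type CHO-K1, treated with compound for 17hr at 37 C and 5% CO2.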
Experiment [15] is described as follows: Caspase-3/7 induction in HepG2 cells by small molecules, qHTS cell viability counter screen (AID 1346981). Further: series mostly up to about 92 µM; nearly all actives have a fitted effect of over 30% in size. An outline of the steps:
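Cell viability is measured as a cytotoxicity counter screen alongside the Caspase-Glo 3/7 readout in identical wells. Wild-type HepG2 cells are treated with test compounds for 16 hr at 37 C before CellTiter-Fluor addition and a 1-hr incubation.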

Experiment [16] deals with Nuclear receptor subfamily 1 group I member 2 (Homo sapiens) (UniProt O75469). Briefly: Human pregnane X receptor (PXR) small molecule agonists, qHTS assay (AID 1346982). Further: nearly all actives have a fitted effect of over 35% in size. The essentials: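 Cells: HepG2 stably carrying PXR-Luc. Medium held 5% charcoal-stripped FBS. Compounds in DMSO added after 5 hr plating, incubated 24 hr, then luminescence quantified with ONE-Glo.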

A short description of experiment [17]: qHTS assay to identify small molecule agonists of the progesterone receptor (PR) signaling pathway - cell viability counter screen (AID 1346799; calls by dose curve; further: nearly all actives have a fitted effect of over 45% in size). The essentials: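 PR-UAS-bla HEK293T cells, 3,000 per well in medium with 2% charcoal-stripped FBS, were preincubated 6 hr at 37C, then exposed to compounds for 16 hr; viability was read as CellTiter-Glo luminescence after 30 min at room temperature.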

Experiment [18] addresses Nuclear receptor subfamily 1 group I member 2 (Rattus norvegicus) (UniProt Q9R1A7). Briefly: Rat pregnane X receptor (rPXR) activation by small molecules, qHTS assay (AID 1346983). Further: nearly all actives have a fitted effect of over 20% in size. The settings on record: rPXR luciferase reporter cells, One-Glo luminescence, 24 h; active compounds read high. The essentials: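 Luminescent readout (One-Glo luciferase, 30 min room temperature) followed 24 hr compound treatment at 37 C of rPXR cells plated 2,000 per well and preincubated 5hr; qHTS format with compounds delivered in DMSO.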

Experiment [19] concerns the target Nuclear receptor subfamily 1 group I member 2 (Homo sapiens) (UniProt O75469). Nature of the experiment: CYP3A4 induction through human pregnane X receptor (PXR) by small molecules, qHTS assay (AID 1346984). Further: nearly all actives have a fitted effect of over 40% in size. Further: potency means the concentration at half of the fitted maximal effect. The essentials: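 Quantitative HTS in DPX-2 cells, i.e. HepG2 transfected with PXR response element and CYP3A4-promoter luciferase. Compounds in DMSO incubated 24hr at 37C; then P450-Glo CYP3A4 substrate, 3uM final, 3hr; One-Glo luminescence.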

For experiment [20] the target is unchanged. Nature of the experiment: Human pregnane X receptor (PXR) activation by small molecules, qHTS assay (AID 1346985). Further: nearly all actives have a fitted effect of over 40% in size. Further: potency means the concentration at half of the fitted maximal effect. An outline of the steps:
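DPX-2 cells (HepG2 co-transfected with a PXR response element and a CYP3A4-promoter luciferase construct) were seeded at 2,000 per well, rested 5 hr at 37C, then exposed to DMSO-dissolved compounds for 24 hr. Activation was read as luciferase luminescence.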

Values without a mark were called inactive. Inconclusive results are not listed. The source made the active and inactive calls. Unless noted, the call rests on the fitted dose curve; in most records, active means well fitted curve in the direction sought with a large enough effect in the repeat runs; inconclusive means weak or mixed curves; inactive means no such curve, though single readings can be large; an effect the other way counts as inactive or inconclusive.
On the % scale 0 is the no-effect control and ±100 the full control effect.

Thyrotropin receptor (Homo sapiens), sequence (P16473 whole entry, looked up): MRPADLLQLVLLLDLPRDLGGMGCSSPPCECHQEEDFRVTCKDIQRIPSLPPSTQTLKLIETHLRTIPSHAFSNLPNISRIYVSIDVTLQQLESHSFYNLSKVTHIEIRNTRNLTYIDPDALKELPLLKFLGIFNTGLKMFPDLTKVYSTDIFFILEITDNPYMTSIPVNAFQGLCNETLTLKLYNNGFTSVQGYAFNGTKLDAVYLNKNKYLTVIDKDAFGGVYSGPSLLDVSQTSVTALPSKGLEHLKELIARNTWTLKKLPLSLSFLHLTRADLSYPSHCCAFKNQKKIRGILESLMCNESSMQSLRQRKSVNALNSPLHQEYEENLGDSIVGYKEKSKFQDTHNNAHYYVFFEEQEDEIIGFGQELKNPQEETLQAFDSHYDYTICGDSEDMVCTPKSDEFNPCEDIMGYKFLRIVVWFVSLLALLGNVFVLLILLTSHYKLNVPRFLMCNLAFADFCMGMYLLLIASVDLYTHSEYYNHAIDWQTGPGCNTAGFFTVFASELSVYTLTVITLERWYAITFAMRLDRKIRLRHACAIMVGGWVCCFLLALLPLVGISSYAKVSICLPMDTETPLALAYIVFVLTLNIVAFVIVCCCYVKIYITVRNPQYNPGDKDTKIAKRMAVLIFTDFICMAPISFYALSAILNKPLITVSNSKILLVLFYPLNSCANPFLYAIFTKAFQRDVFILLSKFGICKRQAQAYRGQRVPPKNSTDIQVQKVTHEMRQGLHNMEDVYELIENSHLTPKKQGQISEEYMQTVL
Nuclear receptor subfamily 1 group I member 2 (Homo sapiens), sequence (O75469 whole entry, looked up): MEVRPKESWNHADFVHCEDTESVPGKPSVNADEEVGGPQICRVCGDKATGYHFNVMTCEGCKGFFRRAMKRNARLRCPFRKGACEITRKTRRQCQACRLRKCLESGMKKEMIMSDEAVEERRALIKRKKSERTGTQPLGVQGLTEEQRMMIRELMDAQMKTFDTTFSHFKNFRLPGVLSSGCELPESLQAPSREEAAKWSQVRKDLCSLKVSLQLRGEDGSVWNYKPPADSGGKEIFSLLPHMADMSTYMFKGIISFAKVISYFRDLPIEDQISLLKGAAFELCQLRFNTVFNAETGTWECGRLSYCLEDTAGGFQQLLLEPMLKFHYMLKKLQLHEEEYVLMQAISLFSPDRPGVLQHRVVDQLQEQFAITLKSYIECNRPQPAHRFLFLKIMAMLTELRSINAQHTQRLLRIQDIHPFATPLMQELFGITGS
Thyrotropin-releasing hormone receptor (Homo sapiens), sequence (P34981 whole entry, looked up): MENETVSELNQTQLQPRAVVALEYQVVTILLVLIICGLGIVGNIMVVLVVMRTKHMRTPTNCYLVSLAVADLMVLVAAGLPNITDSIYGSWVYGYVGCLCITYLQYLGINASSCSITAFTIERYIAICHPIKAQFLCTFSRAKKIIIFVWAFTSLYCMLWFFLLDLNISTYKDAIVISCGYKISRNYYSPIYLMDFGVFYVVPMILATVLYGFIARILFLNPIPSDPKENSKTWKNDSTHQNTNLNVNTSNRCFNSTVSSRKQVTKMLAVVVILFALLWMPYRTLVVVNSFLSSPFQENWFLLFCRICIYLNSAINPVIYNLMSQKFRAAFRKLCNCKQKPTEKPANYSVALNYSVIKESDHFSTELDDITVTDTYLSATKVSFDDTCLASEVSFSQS
Progesterone receptor (Homo sapiens), sequence (P06401 whole entry, looked up): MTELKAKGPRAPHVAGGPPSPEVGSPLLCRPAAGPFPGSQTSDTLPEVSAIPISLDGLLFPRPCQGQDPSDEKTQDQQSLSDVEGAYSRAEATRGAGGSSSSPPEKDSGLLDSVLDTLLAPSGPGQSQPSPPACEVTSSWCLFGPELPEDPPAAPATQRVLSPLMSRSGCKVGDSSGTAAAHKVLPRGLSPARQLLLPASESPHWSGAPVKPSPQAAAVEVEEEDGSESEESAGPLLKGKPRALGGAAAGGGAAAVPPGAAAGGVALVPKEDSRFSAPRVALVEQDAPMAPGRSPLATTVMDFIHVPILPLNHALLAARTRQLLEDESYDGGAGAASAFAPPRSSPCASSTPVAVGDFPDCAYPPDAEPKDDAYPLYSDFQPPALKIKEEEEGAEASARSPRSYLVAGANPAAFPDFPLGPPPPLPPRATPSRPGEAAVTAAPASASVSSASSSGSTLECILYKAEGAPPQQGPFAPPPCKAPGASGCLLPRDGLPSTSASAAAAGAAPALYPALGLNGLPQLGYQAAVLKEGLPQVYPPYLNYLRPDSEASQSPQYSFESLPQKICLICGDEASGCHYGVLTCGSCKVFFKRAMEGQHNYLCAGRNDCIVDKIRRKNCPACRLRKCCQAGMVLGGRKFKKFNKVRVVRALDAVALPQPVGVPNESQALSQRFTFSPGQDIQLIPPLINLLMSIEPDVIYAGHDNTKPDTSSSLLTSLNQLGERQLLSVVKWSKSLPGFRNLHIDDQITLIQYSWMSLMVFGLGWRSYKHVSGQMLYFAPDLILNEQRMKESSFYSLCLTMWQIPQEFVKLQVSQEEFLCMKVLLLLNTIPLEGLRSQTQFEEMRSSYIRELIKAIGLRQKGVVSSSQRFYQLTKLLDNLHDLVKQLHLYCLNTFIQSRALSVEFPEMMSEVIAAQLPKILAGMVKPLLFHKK
Nuclear receptor subfamily 1 group I member 2 (Rattus norvegicus), sequence (Q9R1A7 whole entry, looked up): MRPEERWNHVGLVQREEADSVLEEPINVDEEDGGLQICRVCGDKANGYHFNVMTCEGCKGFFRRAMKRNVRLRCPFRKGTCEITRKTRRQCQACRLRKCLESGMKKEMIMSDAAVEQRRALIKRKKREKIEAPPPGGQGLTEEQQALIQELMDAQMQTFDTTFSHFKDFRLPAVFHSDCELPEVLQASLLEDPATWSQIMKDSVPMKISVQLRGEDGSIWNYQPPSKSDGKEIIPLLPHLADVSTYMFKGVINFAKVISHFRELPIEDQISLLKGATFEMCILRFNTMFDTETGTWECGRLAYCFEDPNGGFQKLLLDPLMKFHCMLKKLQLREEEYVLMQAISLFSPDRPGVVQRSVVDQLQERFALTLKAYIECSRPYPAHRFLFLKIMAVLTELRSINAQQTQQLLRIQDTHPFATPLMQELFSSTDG

Consider `COC(=O)C1CC(=O)C(C(=O)OC)CC1=O` (configuration not stated), for which the activity change, negative = inhibition in [1] is 0.232% [at 8.39 µM]; in [4], 5.34% [at 8.39 µM]. Besides, the activity change, negative = cytotoxicity is 1.85% [at 8.39 µM] in experiment [2]; 15.1% [at 8.39 µM] in experiment [5]; -0.722% [at 6.97 µM] in experiment [7]; 1.52% [at 8.39 µM] in [11]; 8.06% [at 8.39 µM] in experiment [13]; 9.03% [at 8.39 µM] in [15]. For the same compound, the activation was 15.8% [at 8.39 µM] in [3], 5.28% [at 6.97 µM] in experiment [8], 0.0574% [at 5.23 µM] in experiment [10] and 2.25% [at 8.39 µM] in experiment [16]. In experiment [6], the viability change, negative = cytotoxic is -4.8% [at 6.97 µM]. Further, the activity, negative = inhibition in experiment [9] was 1.02% [at 4.65 µM]. In experiment [12], the caspase activation was 0.89% [at 8.39 µM]. Further, the caspase-3/7 activation in [14] is 0.641% [at 8.39 µM].

As for `CC(C)CCCC(C)(C)O`, the outcome in experiment [1], in [6], in experiment [7], in [8] and in experiment [14] was inactive. The Potency result in [2], in experiment [3], in experiment [4], in [5], in experiment [17] and in experiment [11] was “inactive” in each case. Further, the Potency entry in [12], in [13] and in experiment [15] was “inactive” throughout.

For `O=C1CC(c2ccc(Cl)cc2)CC(=O)N1`, the result in experiment [1], in experiment [6], in experiment [7], in [8], in experiment [9] and in experiment [10] was inactive. The Potency entry in [2], in experiment [3], in experiment [4], in experiment [5], in experiment [17] and in experiment [11] was “inactive” each time. For the same compound, the Potency result in experiment [12], in experiment [15] and in experiment [16] was “inactive” in each case.

Take `CCCCCCCCSCC`: the outcome in experiment [1], in experiment [7], in experiment [8], in experiment [9], in experiment [10] and in experiment [14] was inactive. In addition, the Potency entry in [2], in experiment [3], in [4], in [5], in [17] and in experiment [11] was “inactive” throughout. Besides, the Potency entry in [12], in [13], in experiment [15] and in [16] was “inactive” each time.

Turning to `O=C(CCN1CCN(CCO)CC1)N1c2ccccc2Sc2ccc(C(F)(F)F)cc21`, the outcome in experiment [1], in [6], in [7], in experiment [8], in experiment [9] and in [10] was inactive. In addition, the result in experiment [14] was inactive. The Potency entry in experiment [2], in [3], in experiment [4], in experiment [5], in experiment [11] and in experiment [12] was “inactive” each time. Besides, the Potency result in experiment [13] was “inactive”. In experiment [18], the max activation was -2.18%. The Potency in experiment [19] was 10 µM (active); in experiment [20], 15.8 µM (active).

`C=Cc1ccccn1`: the call in experiment [1], in experiment [6], in experiment [7], in [8], in experiment [9] and in experiment [10] was inactive. Moreover, the call in experiment [14] was inactive. In addition, the Potency result in experiment [2], in experiment [3], in experiment [4], in [5], in [11] and in experiment [12] was “inactive” each time. Besides, the Potency result in experiment [13], in experiment [15] and in experiment [16] was “inactive” each time.

On to `COc1cc(C(=S)N2CCOCC2)cc(OC)c1OC`, for which the result in experiment [1], in experiment [7], in experiment [8], in experiment [9], in [10] and in experiment [14] was inactive. Further, the Potency entry in experiment [2], in experiment [3], in [4], in [5], in [17] and in experiment [11] was “inactive” each time. Further, the Potency result in experiment [12], in [13], in [15], in experiment [16], in experiment [19] and in [20] was “inactive” each time. Moreover, in experiment [18], the max activation was -2.22%.

On to `CCCCCCCCCC(C)=O`, for which the result in experiment [1], in experiment [6], in [7], in [8], in [9] and in experiment [10] was inactive. Also, in experiment [14], the compound was classed as inactive. The Potency result in experiment [2], in experiment [3], in [4], in [5], in experiment [11] and in experiment [12] was “inactive” each time. Further, the Potency result in [13] was “inactive”.

These data come from PubChem BioAssay (Tox21).
